Screening data deposited in PubChem by National Center for Advancing Translational Sciences (NCATS).
ALDH1A1 block = inhibitors of human aldehyde dehydrogenase 1A1; Potency, µM (series often up to 75.3 µM), actives largely listed as inhibitors; P00352; AID 1030; Purified ALDH1A1, NADH fluorescence, propionaldehyde substrate; hit rate 7.3% among 220,000
PNC inhibitor = blocks assembly of the perinucleolar compartment; activity change (PNC), negative = inhibition, % at 10 µM; hit rate 3.1% among 140,000; PC3M PTB-GFP, PNC prevalence imaging, 16 h; hits give low values; AID 2417;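 active = readout at or below -70, meaning at least 70% loss of cells showing the perinucleolar compartment, a nuclear body marking cancer cells; inconclusive = readout between -30 and a set limit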
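PC3M cells stably expressing PTB-GFP, 750–1000 cells/well, treated 16 h at 37 °C with compound (23 nl of library stock), in duplicate. After paraformaldehyde fixation and Hoechst stain, imaged at 20x; PNC prevalence scored by image analysis.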
12-hLO inh = inhibitors of human 12-lipoxygenase (ALOX12) | Potency, µM (highest dose often 57.1 µM), hits mostly inhibitors | AID 1452 | hit rate 0.12% among 150,000 | purified 12-hLO, xylenol orange hydroperoxide absorbance | P18054; active = well fitted inhibition curve with a large enough effect; inconclusive = small, poorly fitted or top-dose-only effect; also: nearly all actives have a fitted effect of over 55% in size
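Xylenol orange chromogenic assay: hydroperoxide from 12hLO oxidises Fe(II), giving red-shifted Fe(III)-XO absorbance. Conditions: 150 nM enzyme, 40 uM arachidonic acid, 25 mM Hepes pH 7.0, 0.01% Triton X-100, 30 min, room temperature.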
HPGD inh = HPGD (human) dehydrogenase inhibition; Potency, µM, most hits filed as inhibitors; P15428; hit rate 4.3% among 150,000; AID 894; purified HPGD, NADH fluorescence kinetic, PGE2 substrate
Target sequence (P15428 whole entry, looked up): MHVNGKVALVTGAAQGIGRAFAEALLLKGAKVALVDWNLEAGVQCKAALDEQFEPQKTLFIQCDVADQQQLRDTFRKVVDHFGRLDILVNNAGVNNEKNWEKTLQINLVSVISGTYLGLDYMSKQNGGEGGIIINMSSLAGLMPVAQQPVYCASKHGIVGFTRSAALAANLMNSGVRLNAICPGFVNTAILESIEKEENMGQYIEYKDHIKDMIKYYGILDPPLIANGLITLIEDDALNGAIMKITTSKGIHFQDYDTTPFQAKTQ
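NADH formation kinetics: reaction with 30 uM PGE2 and 1 mM NAD+ (final), 20 nM enzyme, Tris-HCl pH 8 with Tween 20, after 15 min compound preincubation at room temperature. Fluorescence change, last versus first of five reads.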
Lamin A splicing = modulators of lamin A splicing; HeLa LMNA splicing GFP/RFP minigene ratio, 48 h; AID 1487; hit rate 0.01% among 200,000; Potency, µM (titrated, usually from 46.1 µM), usual class: inhibitors; active = well fitted inhibition curve with a large enough effect in the signal ratio, with a control signal flat, not every such curve was filed as active; inconclusive = small, poorly fitted or top-dose-only effect, or effect the other way, or a change in a side signal; the % refers to the signal ratio
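S3 HeLa cells stably expressing lamin A-EGFP splicing minigene plus DsRed2, 600 cells/well, 48 h compound exposure at 37C. Laser-scanning cytometry; analysed as GFP (500-530 nm)/RFP (575-640 nm) total intensity ratio; 0.5% DMSO vehicle.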
Large screens that a line does not name were inactive. The list is not random: actives were taken first. Their share in the collection is about 10%. Unless noted, calls follow the shape of the dose curve; as a rule, active = well fitted inhibition curve with a large enough effect (not every such curve was filed as active); inconclusive = small, poorly fitted or top-dose-only effect, or another doubt; inactive = no such curve, though single readings can be large or run the other way.

CCn1c(SCC(=O)N/N=C/c2ccc(C)o2)nnc1-c1ccc(C)cc1	ALDH1A1 block inconclusive
Oc1cc2c(cc1O)[C@H]1c3ccc(O)c(O)c3OC[C@@]1(O)C2	HPGD inh 13µM (no result: PNC inhibitor, Lamin A splicing)
Cn1c(=O)c2c(ncn2CCO)n(C)c1=O	Lamin A splicing inconclusive (no result: PNC inhibitor)
COCCn1nnnc1C(c1ccccc1OC)N1CCN(c2ccccc2F)CC1 (centres undefined)	none
COc1ccc(/C=C/C(=O)c2cc(F)ccc2OC(=O)c2ccccc2C)cc1OC	PNC inhibitor -88, Lamin A splicing inconclusive
O=C(c1c2c(nc3ccccc13)C(=O)N(C1CCCCC1)C2)N1CCN(c2ccc(F)cc2)CC1	none (no result: ALDH1A1 block, PNC inhibitor, 12-hLO inh, HPGD inh)
O=C(NCCc1ccc(Cl)cc1)C1CCN(Cc2cc3ccccc3n2Cc2ccccc2)CC1	none (no result: ALDH1A1 block, PNC inhibitor, 12-hLO inh, HPGD inh)
CSCCC(NS(=O)(=O)c1ccc(Cl)cc1)C(=O)OCc1c(Cl)cccc1Cl (centres undefined)	ALDH1A1 block inconclusive, PNC inhibitor inconclusive, Lamin A splicing inconclusive
CN(C)CCC#CC(O)(c1ccccc1)c1ccccc1	ALDH1A1 block 25µM
O=C1CC(N2CCN(Cc3ccccc3)CC2)C(=O)N1c1ccccc1 (centres undefined)	none
Cn1c(=O)[nH]c(=O)c2c1nc(N1CCC(Cc3ccccc3)CC1)n2Cc1ccccc1	ALDH1A1 block 10µM
COc1ccc(-c2nc3scc(CCNS(=O)(=O)c4ccc(F)cc4F)n3n2)cc1OC	none (no result: ALDH1A1 block, PNC inhibitor, 12-hLO inh, HPGD inh)
O=C(N/N=C/c1ccc(Cl)cc1)c1sccc1OCc1ccc(F)cc1	PNC inhibitor -119, Lamin A splicing inconclusive
C=CCC(C)(O)C#Cc1ccccc1 (centres undefined)	none (no result: PNC inhibitor, Lamin A splicing)
CCN(CC)CCCC(C)n1c(-c2ccccc2)nc2c(N3CCOCC3)nc(C)nc21 (centres undefined)	ALDH1A1 block inconclusive (no result: PNC inhibitor, Lamin A splicing)
COCCn1c(CNc2ccc(F)cc2)nnc1SCC(=O)Nc1ccc(OC)cc1OC	ALDH1A1 block 13µM, Lamin A splicing inconclusive
O=C(Cc1c[nH]c2ccccc12)Nc1nc2ccccc2[nH]1	none
COc1ccc(NC(=O)CSc2c(C(C)C)cnc3c2c(=O)n(C)c(=O)n3C)c(OC)c1	none (no result: ALDH1A1 block, PNC inhibitor, 12-hLO inh, HPGD inh)
CCC(CC)C(=O)c1c[nH]c(C(=O)NN)c1	ALDH1A1 block 7.9µM (no result: PNC inhibitor, 12-hLO inh, HPGD inh)
COc1ccc(OC)c(NC(=O)CSc2nnc(CNC(=O)COc3ccc(Cl)cc3)o2)c1	ALDH1A1 block 20µM, PNC inhibitor inconclusive
O=C(Nc1ccc2c(c1)OCO2)c1cncc(Br)c1	PNC inhibitor inconclusive
COCCCn1c(SCC(=O)OC2CCCCC2)nnc1-c1ccco1	ALDH1A1 block inconclusive
Cc1cc(Nc2ccc(Cl)cc2)n(-c2ccccc2)n1	HPGD inh 7.9µM
CC(C)N(C(=O)CN(C#N)c1nc(N(C)C)nc(N(C)C)n1)c1ccccc1	ALDH1A1 block 8.9µM, PNC inhibitor inconclusive
CC(=Nc1cc(C(=O)c2ccccc2)ccc1N)C1=C(O)CC(C)(C)CC1=O	ALDH1A1 block 7.9µM (no result: PNC inhibitor, 12-hLO inh, HPGD inh, Lamin A splicing)
CCCCNC(=O)c1ccc2c(c1)NC(=O)C(CS(=O)(=O)Cc1cccc(C)c1)N2 (centres undefined)	none (no result: ALDH1A1 block, PNC inhibitor, 12-hLO inh, HPGD inh)
COC(=O)c1cc2sccc2n1Cc1ccc(F)cc1	none (no result: ALDH1A1 block, PNC inhibitor, 12-hLO inh, HPGD inh)
O=C(Nc1nnc(SCC(=O)N2CCCCC2)s1)c1cccs1	ALDH1A1 block inconclusive, HPGD inh 14.1µM
COCCCNC(=O)c1cnn(-c2ccccc2Cl)c1C1CCN(C(=O)OC(C)(C)C)CC1	none (no result: ALDH1A1 block, PNC inhibitor, 12-hLO inh, HPGD inh)
COc1ccc(N(Cc2cc(=O)[nH]c3ccccc23)C(=O)c2ccco2)cc1	ALDH1A1 block 14µM
CC(O)Cn1cnc2c1c(=O)n(C)c(=O)n2C (centres undefined)	PNC inhibitor -115, Lamin A splicing inconclusive
CC(=O)NC(Cc1ccccc1)C(=O)N1CCN(C(=O)c2ccco2)CC1 (centres undefined)	ALDH1A1 block 10µM
CCN(CC)CCCNC(=O)c1ccc2nc(CCc3ccccc3)oc2c1	none (no result: ALDH1A1 block, PNC inhibitor, 12-hLO inh, HPGD inh)
